Each sequence was assayed against FAM178A (assay: pooled miR-30 sensor sort-seq; sequence = guide strand). Details: shRNA.

First: TTTGGTATCATAGATTCTCTTG
Second: TAAGAAGCTAGTGACAACTGGA
The sensor-assay potency score (higher = more potent) of the first is lower: -0.0968 for the first, 0.82 for the second.

First: TAGACAATCTACTTCCTCCATA
Second: TTTAATTGCAGACTTTTCCTGA
The sensor-assay potency score (higher = more potent) of the first is lower: -0.597 for the first, 0.605 for the second.

Compared with TATTGAAAAACACAGCTGCTAC, TTTTTCTTGAGAGATGTCCATT is lower in sensor-assay potency score (higher = more potent): -0.444 for the first, -1.17 for the second.

First: TTTCTTTAGAAATTCCTTGTGC
Second: TAGTTTTGTCTCCTTCTCCTTT
The sensor-assay potency score (higher = more potent) of the first is higher: 0.466 for the first, -0.485 for the second.

Compared with TTTAGTTCTCGTTCTCTGCAGT, TATGTCTTCTTGTAGTTGCTTC is higher in sensor-assay potency score (higher = more potent): -0.0234 for the first, 0.216 for the second.

These sequences were tested against FAM181A in the same assay as above. Details: shRNA.

First: AAGAACAAGAACAACAACTGAG
Second: TTGATGTCGCTGGACGCCAGGT
The sensor-assay potency score (higher = more potent) of the first is higher: 0.506 for the first, -1.09 for the second.

Going from TTGCGATGGTCCACGGAGCGGC to TACTTCTGGGAGAAGCGCTTGA, the sensor-assay potency score (higher = more potent) rises from -0.977 to -0.152.

Going from TAGCAAGACATTCCTCCCTGTA to TTTTCTTACCCTCATAGGGAGG, the sensor-assay potency score (higher = more potent) falls from -0.518 to -1.8.

Compared with TCGGATGCCATCACCAGGGGGC, TTAGCAAGACATTCCTCCCTGT is higher in sensor-assay potency score (higher = more potent): -0.489 for the first, 0.483 for the second.

Compared with TTTTCAGGTAGGGCTCAGCAGC, AACAAGAACAACAACTGAGATT is higher in sensor-assay potency score (higher = more potent): -1.38 for the first, -1.01 for the second.

Going from AAATCCAGGAGCAGCCTCCTGG to ATCTTCACATCACTGTCGGATG, the sensor-assay potency score (higher = more potent) falls from -1.06 to -1.37.

These sequences were tested against FAM181B in the same assay as above. Details: shRNA.

Going from TTGGTTTCTTGACTCCTCTGGT to TAAATACACTGACCTTCGCTGA, the sensor-assay potency score (higher = more potent) falls from 0.637 to -0.839.

Going from TTTTGTTTTAACACTTGAGGTT to TTTGTTTTAACACTTGAGGTTG, the sensor-assay potency score (higher = more potent) falls from 0.0361 to -0.289.

Compared with TGAAGCTGAGTAGATCGCGGGT, TTGATGTTGCTGGACGCCGAGT is lower in sensor-assay potency score (higher = more potent): -0.406 for the first, -1.34 for the second.

Going from TTCACCTTCCGCTTCGACTTGC to TACACTAAATACACTGACCTTC, the sensor-assay potency score (higher = more potent) falls from 0.326 to -0.096.

First: TTGTGATTAAACAATCCCCAAC
Second: TTCTTGACTCCTCTGGTCCAGT
The sensor-assay potency score (higher = more potent) of the first is lower: -1.56 for the first, -0.871 for the second.

Compared with TCATCGTCCTCGAAACAGCAGC, TTGTTTTAACACTTGAGGTTGT is higher in sensor-assay potency score (higher = more potent): -1.07 for the first, 0.449 for the second.

What follows are sequences tested against FAM194A in the same assay as above. Details: shRNA.

Going from TTAGTTTCGACTCTTCTGGATT to TTGTCTTGTTCTAAGATGCGGA, the sensor-assay potency score (higher = more potent) rises from -1.18 to -0.227.

First: TTTTCTTTTGCCTTGAGTCTGT
Second: TAGAAATCTTGTCTTGTTCTAA
The sensor-assay potency score (higher = more potent) of the first is higher: 0.354 for the first, 0.351 for the second.

Compared with TTTAGTTTCGACTCTTCTGGAT, TACAATGTCATCAATTATCTGT is higher in sensor-assay potency score (higher = more potent): 0.0335 for the first, 0.418 for the second.

From the OligoGym collection
